According to PubChem BioAssay (Tox21):
A number with no mark means an inactive call. Records with an inconclusive call do not appear. A call without a number means that no potency is given here. Calls of active or inactive are those of the source. Unless noted, calls come from the whole dose curve; as a rule, active = well fitted curve in the direction sought with a large enough effect in the repeat runs; inconclusive = weak or mixed curves; inactive = no such curve, though single readings can be large; an effect the other way counts as inactive or inconclusive.

Tests used:
[1] = qHTS assay to identify small molecule agonists of the hypoxia (HIF-1) signaling pathway - cell viability counter screen (AID 1224844; calls by dose curve; note: nearly all actives have a fitted effect of over 50% in size)
Summary of the method: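 Cytotoxicity measured by CellTiter-Glo ATP luminescence in the wells also read for beta-lactamase signal. Cells were HRE-bla ME-180 (2,000/well, 0.5% dialyzed FBS), exposed to compounds for 17 h at 37C.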

[2] = qHTS assay to identify small molecule agonists of H2AX (AID 1224845; active = well fitted activation curve with a large enough effect in the signal ratio in the repeat runs, not every such curve was filed as active; the % refers to the signal ratio; note: potency is the fitted concentration of half-maximal effect)
Summary of the method: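 Wild-type CHO-K1 cells plated overnight, then exposed 3 hr at 37C to compounds at 15 concentrations (0.76% DMSO). Lysed, then HTRF anti-pH2AX(S139)-cryptate/anti-H2AX-d2 detection after 24 hr at room temperature; emissions 665 and 620 nm.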

[3] = qHTS assay to identify small molecule agonists of the hypoxia (HIF-1) signaling pathway (AID 1224846; active = well fitted activation curve with a large enough effect in the signal ratio in the repeat runs, not every such curve was filed as active; the % refers to the signal ratio)
Summary of the method: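 Compounds added to ME-180 cells carrying hypoxia-response-element beta-lactamase reporter (0.5% dialyzed FBS, 5 h preplating), 17 h at 37C; agonist activity detected by CCF4-AM B/G FRET read-out.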

[4] = qHTS RealTime-Glo MT Cell Viability Assay in HepG2 cells - 24 hour (AID 1224867); note: nearly all actives have a fitted effect of over 50% in size
Summary of the method: (§1)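 Cell number in HepG2 cultures estimated from NanoLuc luminescence generated by metabolic reduction of a prosubstrate by living cells. The homogeneous, nonlytic format allowed repeated reads at 0, 8, 16, 24, 32 and 40 h of compound exposure.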

[5] = qHTS RealTime-Glo MT Cell Viability Assay in HEK293 cells - 32 hour (AID 1224868); note: top concentration of the series differs between compounds; nearly all actives have a fitted effect of over 50% in size
Summary of the method: (§2)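 Homogeneous bioluminescent viability format in HEK293 cells (600 cells/well). Following 5 h at 37 C/5% CO2, 23 nL compound was pintooled; the signal was measured repeatedly during 40 h incubation.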

[6] = A CellTox Green Cytotoxicity Assay to monitor cytotoxicity in HEK293 cells - 0 hour (AID 1224869); note: nearly all actives have a fitted effect of over 50% in size
Summary of the method: (§3)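 Fluorescence from a DNA-binding dye excluded by viable cells was measured repeatedly in the same HEK293 wells (600 cells/well) during continuous compound exposure at 37 C. Each assay gives one read point: 0, 8, 16, 24, 32 or 40 h.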

[7] = qHTS RealTime-Glo MT Cell Viability Assay in HepG2 cells - 40 hour (AID 1224870); note: nearly all actives have a fitted effect of over 50% in size
Summary of the method: (§4)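 HepG2 cells mixed with RealTime-Glo MT reagents (NanoLuc plus cell-permeant prosubstrate) were seeded at 600 cells/well, incubated 5 h at 37 C/5% CO2, then pinned with compounds in DMSO; nonlytic luminescence tracked viability during 40 h treatment.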

[8] = A CellTox Green Cytotoxicity Assay to monitor cytotoxicity in HEK293 cells - 40 hour (AID 1224871); note: nearly all actives have a fitted effect of over 45% in size; note: potency is the fitted concentration of half-maximal effect
Summary of the method: as §3

[9] = qHTS RealTime-Glo MT Cell Viability Assay in HEK293 cells - 16 hour (AID 1224872)
Summary of the method: as §2

[10] = qHTS RealTime-Glo MT Cell Viability Assay in HepG2 cells - 8 hour (AID 1224873); note: nearly all actives have a fitted effect of over 55% in size
Summary of the method: as §4

[11] = qHTS RealTime-Glo MT Cell Viability Assay in HEK293 cells - 40 hour (AID 1224874); details: RealTime-Glo luminescence; max response: stronger effect = lower value; note: nearly all actives have a fitted effect of over 50% in size
Summary of the method: (§5)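 Luminescence, which tracks viable cell number through reduction of the prosubstrate to a NanoLuc substrate, was read over continuous 37 C culture. Cells (600/well) were premixed with reagent and rested 5 h before 23 nL of compound in DMSO was pinned.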

[12] = A CellTox Green Cytotoxicity Assay to monitor cytotoxicity in HEK293 cells - 24 hour (AID 1224875); note: nearly all actives have a fitted effect of over 45% in size; note: potency is the fitted concentration of half-maximal effect
Summary of the method: as §3

[13] = A CellTox Green Cytotoxicity Assay to monitor cytotoxicity in HepG2 cells - 16 hour (AID 1224876); note: nearly all actives have a fitted effect of over 45% in size; note: potency is the fitted concentration of half-maximal effect
Summary of the method: (§6)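 Real-time cytotoxicity: fluorescence of a cell-impermeant cyanine dye binding DNA of dead HepG2 cells, measured repeatedly (0–40 h) during compound exposure at 37 C. Cells seeded 600/well with reagent, dosed after 5 h.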

[14] = A CellTox Green Cytotoxicity Assay to monitor cytotoxicity in HepG2 cells - 24 hour (AID 1224878); note: nearly all actives have a fitted effect of over 45% in size; note: potency is the fitted concentration of half-maximal effect
Summary of the method: as §6

[15] = A CellTox Green Cytotoxicity Assay to monitor cytotoxicity in HepG2 cells - 40 hour (AID 1224879); note: nearly all actives have a fitted effect of over 40% in size; note: potency is the fitted concentration of half-maximal effect
Summary of the method: as §6

[16] = qHTS RealTime-Glo MT Cell Viability Assay in HEK293 cells - 0 hour (AID 1224880)
Summary of the method: as §5

[17] = qHTS assay to identify small molecule agonists of H2AX - cell viability counter screen (AID 1224847; calls by dose curve; note: top concentration of the series differs between compounds; nearly all actives have a fitted effect of over 30% in size)
Summary of the method: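 Cytotoxicity counter screen in wild-type CHO-K1 cells: a 3 hr compound treatment at 37C across 15 concentrations, followed by CellTiter-Glo luminescence to gauge viable cells.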

[18] = qHTS RealTime-Glo MT Cell Viability Assay in HepG2 cells - 32 hour (AID 1224877); note: nearly all actives have a fitted effect of over 55% in size
Summary of the method: as §1

[19] = qHTS assay to identify small molecule antagonists of the estrogen related receptor (ERR) signaling pathway from Tox21 library (AID 1224848); note: nearly all actives have a fitted effect of over 50% in size
Summary of the method: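 First, 2,000 ERR cells per well were plated and held 6 h at 37 C/5% CO2. Next, compounds in DMSO were pinned in and left 18 h at 37 C. Finally, ONE-Glo was added and luminescence read after 30 min at room temperature.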

[20] = qHTS assay to identify small molecule agonists of the estrogen related receptor (ERR) signaling pathway from Tox21 library (AID 1224849; calls by dose curve; note: nearly all actives have a fitted effect of over 15% in size); details: ERR reporter cell line, ONE-Glo luciferase, 18 h; at 92.4 µM (top of the series) unless noted
Summary of the method: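 Luminescent agonist read-out (One-Glo, 30-minute room-temperature incubation) following 18-hour compound treatment at 37 C of the ERR cell line, which had been plated 6 hours before dosing.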

SMILES	Potency [1]	Potency [2]	outcome [3]	Potency [4]	Potency [5]	Potency [6]	Potency [7]	Potency [8]	Potency [9]	outcome [10]	max response [11]	Potency [12]	Potency [13]	Potency [14]	Potency [15]	outcome [16]	Potency [17]	Potency [18]	Potency [19]	activity change, positive = activation [20]
Cc1c[nH]c(=S)[nH]c1=O	inactive	inactive	inactive	inactive	inactive	inactive	inactive	inactive	inactive	inactive	22.1%	inactive	inactive	inactive	inactive	inactive	–	–	–	–
CCN(CC)CCOc1ccc(Cc2ccccc2)cc1	inactive	inactive	inactive	–	–	inactive	inactive	inactive	inactive	inactive	–	inactive	–	–	26.8 µM (active)	inactive	inactive	inactive	–	–
O=C(O)C(=O)Cc1c[nH]c2ccccc12	inactive	inactive	inactive	inactive	inactive	inactive	inactive	inactive	–	inactive	2.14%	inactive	inactive	inactive	inactive	inactive	–	inactive	–	–
CCc1cc(Cl)c(OC)c(C(=O)NC[C@@H]2CCCN2CC)c1O	inactive	inactive	inactive	inactive	inactive	inactive	inactive	inactive	inactive	inactive	-13.1%	inactive	inactive	inactive	–	inactive	–	inactive	inactive	–
CCCCNCCCC	inactive	inactive	inactive	inactive	inactive	inactive	inactive	inactive	inactive	inactive	1.62%	inactive	inactive	inactive	inactive	inactive	–	inactive	inactive	0.877%
Cc1ccc([N+](=O)[O-])cc1Cl	inactive	inactive	inactive	inactive	inactive	inactive	inactive	inactive	inactive	inactive	0.878%	inactive	inactive	inactive	inactive	inactive	–	inactive	inactive	14.6% (active)
CCCCCCC	inactive	inactive	inactive	–	inactive	–	inactive	inactive	inactive	inactive	–	inactive	inactive	inactive	inactive	–	inactive	inactive	–	–
CCCCCCOc1ccc(N)cc1	inactive	56.6 µM (active)	inactive	inactive	–	inactive	inactive	43.6 µM (active)	–	inactive	–	49 µM (active)	inactive	–	–	inactive	–	inactive	inactive	–
Oc1ccccc1F	inactive	inactive	inactive	inactive	inactive	inactive	inactive	inactive	inactive	inactive	–	inactive	inactive	inactive	inactive	inactive	–	inactive	–	–
CCN(CC)CCNC(=O)COc1ccc(Cl)cc1	inactive	inactive	inactive	inactive	inactive	inactive	inactive	inactive	inactive	inactive	2.3%	inactive	–	–	–	inactive	–	–	–	–
CN1CCN(c2c(F)cc3c(=O)c(C(=O)O)cn(CCF)c3c2F)CC1	inactive	inactive	inactive	–	inactive	inactive	inactive	–	inactive	inactive	10.4%	5.35 µM (active)	inactive	inactive	inactive	inactive	inactive	inactive	–	–
O=C1Nc2ccc([N+](=O)[O-])cc2C1=O	inactive	inactive	inactive	–	–	–	inactive	inactive	–	inactive	–	inactive	–	inactive	inactive	–	inactive	inactive	–	–
C=C(C)C(=O)OCCOP(=O)(O)O	inactive	inactive	inactive	inactive	inactive	inactive	inactive	inactive	inactive	inactive	13.8%	inactive	inactive	inactive	inactive	inactive	–	inactive	–	–
CCCCC(CC)COC(=O)COc1cc(Cl)c(Cl)cc1Cl (stereo not drawn)	inactive	inactive	inactive	inactive	inactive	inactive	inactive	inactive	inactive	inactive	-3.13%	inactive	inactive	inactive	inactive	–	–	–	–	–
CC(C)C(=O)OCC(C)(C)C(O)C(C)C (stereo not drawn)	inactive	inactive	inactive	–	inactive	inactive	inactive	inactive	inactive	inactive	8.54%	inactive	inactive	inactive	inactive	inactive	inactive	inactive	–	–
OCCN1CCN(CCO)CC1	inactive	inactive	inactive	–	inactive	inactive	inactive	inactive	inactive	inactive	1.21%	inactive	–	inactive	inactive	–	inactive	inactive	–	–

SMILES	Potency [1]	Potency [2]	outcome [3]	Potency [4]	Potency [5]	Potency [6]	Potency [7]	Potency [8]	Potency [9]	outcome [10]	max response [11]	Potency [12]	Potency [13]	Potency [14]	Potency [15]	outcome [16]	Potency [17]	Potency [18]	Potency [19]	activity change, positive = activation [20]
CCN(CC)C(=O)N(CC)CC	inactive	inactive	inactive	inactive	inactive	inactive	inactive	inactive	inactive	inactive	4.58%	inactive	inactive	inactive	inactive	inactive	–	inactive	–	–
CC1=C(O)C(=O)OC1C (stereo not drawn)	inactive	inactive	inactive	inactive	inactive	inactive	inactive	inactive	inactive	inactive	1.31%	inactive	inactive	inactive	inactive	inactive	–	inactive	–	–
Cc1cc2nc(N)sc2cc1C	inactive	inactive	inactive	inactive	inactive	inactive	inactive	inactive	inactive	inactive	-0.484%	inactive	inactive	inactive	inactive	inactive	–	inactive	–	–
CCOC(=O)COc1ccc2c(c1)CC(NCC(O)c1cccc(Cl)c1)CC2 (stereo not drawn)	inactive	inactive	inactive	inactive	inactive	inactive	inactive	–	inactive	inactive	-17.8%	–	–	–	–	–	–	inactive	–	-15.6%
CCC1(C)NC(=O)NC1=O (stereo not drawn)	inactive	inactive	inactive	–	inactive	inactive	inactive	inactive	inactive	inactive	–	inactive	–	–	–	inactive	inactive	inactive	–	–
CC(C)=CCC[C@](C)(O)[C@@H]1CC=C(C)CC1	inactive	inactive	inactive	inactive	inactive	inactive	inactive	49 µM (active)	inactive	inactive	-6.23%	inactive	43.6 µM (active)	43.6 µM (active)	49 µM (active)	inactive	–	–	–	–
CS(=O)(=O)c1ccc([C@@H](O)[C@@H](CF)NC(=O)C(Cl)Cl)cc1	inactive	inactive	inactive	–	inactive	–	inactive	inactive	inactive	inactive	11.3%	inactive	inactive	inactive	–	–	inactive	–	–	–
CN1CCC[C@@H]1Cc1c[nH]c2ccc(CCS(=O)(=O)c3ccccc3)cc12	inactive	inactive	inactive	inactive	inactive	–	inactive	inactive	inactive	inactive	3.35%	inactive	inactive	inactive	inactive	inactive	–	inactive	inactive	-4.97% [at 42.5 µM]
CCCC1CCC(=O)O1 (stereo not drawn)	inactive	inactive	inactive	–	inactive	inactive	inactive	inactive	inactive	inactive	4.54%	inactive	inactive	inactive	–	inactive	inactive	inactive	–	–
CC(C)(C)c1cccc(O)c1	inactive	inactive	inactive	inactive	inactive	inactive	inactive	inactive	inactive	inactive	-6.86%	inactive	inactive	–	–	inactive	–	inactive	inactive	1.25%
O=C(C(Cl)Cl)N1CCOC12CCCCC2	inactive	inactive	inactive	inactive	inactive	–	inactive	inactive	inactive	inactive	12.9%	inactive	inactive	inactive	inactive	inactive	–	–	inactive	-5.71%
CC(C)Nc1nc(N)nc(Cl)n1	inactive	inactive	inactive	inactive	inactive	inactive	inactive	inactive	inactive	inactive	10.6%	inactive	inactive	inactive	inactive	–	–	–	–	–
CC(C)(C)c1ccc(OC(=O)c2ccccc2O)cc1	inactive	inactive	inactive	inactive	inactive	inactive	inactive	inactive	inactive	inactive	-15.3%	inactive	inactive	inactive	inactive	inactive	–	inactive	inactive	–
Cc1cc(S(=O)(=O)O)c(N)cc1Cl	inactive	inactive	inactive	inactive	inactive	inactive	inactive	inactive	inactive	inactive	–	inactive	–	inactive	inactive	inactive	–	inactive	–	–
Cc1cc(NS(=O)(=O)c2ccc(N)cc2)nc(C)n1	inactive	inactive	inactive	–	inactive	inactive	inactive	inactive	inactive	inactive	-0.863%	inactive	–	–	–	inactive	inactive	inactive	–	–
CC/C=C\CCOC(=O)C(C)C	inactive	inactive	inactive	inactive	inactive	inactive	inactive	inactive	inactive	inactive	-2.11%	inactive	inactive	inactive	–	inactive	–	inactive	–	–
